Holding throughout (test): PBM; 200 nM protein, PBS
What all share (details): dsDNA, one strand shown

The target in assay [1] is T1, SIX6 (Homo sapiens, UniProt O95475 114-200, L167I).
T1 sequence: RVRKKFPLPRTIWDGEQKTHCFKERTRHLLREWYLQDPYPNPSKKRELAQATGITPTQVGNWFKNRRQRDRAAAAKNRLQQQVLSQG

The target of assay [2] is T2, SIX6 (Homo sapiens, UniProt O95475 114-200, L143V).
T2 sequence: T1 sequence with L30V, I54L

Assay [3] addresses T3, SIX6 (Homo sapiens, UniProt O95475 114-200, H141N).
T3 sequence: T1 sequence with H28N, I54L

The target in assay [4] is T4, SIX6 (Homo sapiens, UniProt O95475 114-200, T165P).
T4 sequence: T1 sequence with T52P, I54L

Assay [5] deals with T5, SIX6 (Homo sapiens, UniProt O95475 114-200, L167M).
T5 sequence: T1 sequence with I54M

Assay [6] addresses T6, SIX6 (Homo sapiens, UniProt O95475 114-200, L143M).
T6 sequence: T1 sequence with L30M, I54L

In assay [7] the target is T7, SIX6 (Homo sapiens, UniProt O95475 114-200, L143I).
T7 sequence: T1 sequence with L30I, I54L

The target of assay [8] is T8, SIX6 (Homo sapiens, UniProt O95475 114-200, T165G).
T8 sequence: T1 sequence with T52G, I54L

Assay [9] concerns the target T9, SIX6 (Homo sapiens, UniProt O95475 114-200, T139Q).
T9 sequence: T1 sequence with T26Q, I54L

Assay [10] concerns the target T10, SIX6 (Homo sapiens, UniProt O95475 114-200, T165A).
T10 sequence: T1 sequence with T52A, I54L

The target in assay [11] is T11, SIX6 (Homo sapiens, UniProt O95475 114-200, L167V).
T11 sequence: T1 sequence with I54V

The target in assay [12] is T12, SIX6 (Homo sapiens, UniProt O95475 114-200).
T12 sequence: T1 sequence with I54L

Assay [13] addresses T13, SIX6 (Homo sapiens, UniProt O95475 114-200, T165I).
T13 sequence: T1 sequence with T52I, I54L

Residue numbers refer to the chain shown, from its start.

For GGATATCC, the binding signal in [1] is 11 upbm affinity estimate (log intensity, higher = more binding, comparable within an allelic series); in [2], 10.2 upbm affinity estimate (log intensity, higher = more binding, comparable within an allelic series); in [3], 10.9 upbm affinity estimate (log intensity, higher = more binding, comparable within an allelic series); in assay [4], 9.51 upbm affinity estimate (log intensity, higher = more binding, comparable within an allelic series); in assay [5], 10.6 upbm affinity estimate (log intensity, higher = more binding, comparable within an allelic series); in assay [6] it was 10.9 upbm affinity estimate (log intensity, higher = more binding, comparable within an allelic series). For the same sequence, the binding signal in assay [7] is 10.2 upbm affinity estimate (log intensity, higher = more binding, comparable within an allelic series); in [8], 11 upbm affinity estimate (log intensity, higher = more binding, comparable within an allelic series); in assay [9], 11 upbm affinity estimate (log intensity, higher = more binding, comparable within an allelic series); in assay [10], 10.8 upbm affinity estimate (log intensity, higher = more binding, comparable within an allelic series); in assay [11] it was 10.9 upbm affinity estimate (log intensity, higher = more binding, comparable within an allelic series); in [12] it was 11 upbm affinity estimate (log intensity, higher = more binding, comparable within an allelic series). The binding signal in assay [13] was 10.9 upbm affinity estimate (log intensity, higher = more binding, comparable within an allelic series).
As for GATATCTA, the binding signal was 11.1 upbm affinity estimate (log intensity, higher = more binding, comparable within an allelic series) in [1]; 10.4 upbm affinity estimate (log intensity, higher = more binding, comparable within an allelic series) in [2]; 11.1 upbm affinity estimate (log intensity, higher = more binding, comparable within an allelic series) in assay [3]; 9.98 upbm affinity estimate (log intensity, higher = more binding, comparable within an allelic series) in assay [4]; 10.8 upbm affinity estimate (log intensity, higher = more binding, comparable within an allelic series) in [5]; 10.9 upbm affinity estimate (log intensity, higher = more binding, comparable within an allelic series) in assay [6]. Also, the binding signal in [7] was 10.3 upbm affinity estimate (log intensity, higher = more binding, comparable within an allelic series); in assay [8], 11.1 upbm affinity estimate (log intensity, higher = more binding, comparable within an allelic series); in assay [9], 11 upbm affinity estimate (log intensity, higher = more binding, comparable within an allelic series); in [10], 11 upbm affinity estimate (log intensity, higher = more binding, comparable within an allelic series); in assay [11] it was 10.9 upbm affinity estimate (log intensity, higher = more binding, comparable within an allelic series); in assay [12] it was 10.9 upbm affinity estimate (log intensity, higher = more binding, comparable within an allelic series). In [13], the binding signal was 10.9 upbm affinity estimate (log intensity, higher = more binding, comparable within an allelic series).
Turning to ATGACACC, the binding signal was 10.7 upbm affinity estimate (log intensity, higher = more binding, comparable within an allelic series) in assay [1]; 10.2 upbm affinity estimate (log intensity, higher = more binding, comparable within an allelic series) in assay [2]; 11.1 upbm affinity estimate (log intensity, higher = more binding, comparable within an allelic series) in [3]; 9.61 upbm affinity estimate (log intensity, higher = more binding, comparable within an allelic series) in assay [4]; 10.1 upbm affinity estimate (log intensity, higher = more binding, comparable within an allelic series) in [5]; 10.7 upbm affinity estimate (log intensity, higher = more binding, comparable within an allelic series) in assay [6]. For the same sequence, the binding signal in assay [7] is 10.4 upbm affinity estimate (log intensity, higher = more binding, comparable within an allelic series); in [8], 11.4 upbm affinity estimate (log intensity, higher = more binding, comparable within an allelic series); in assay [9], 11.3 upbm affinity estimate (log intensity, higher = more binding, comparable within an allelic series); in [10], 11.4 upbm affinity estimate (log intensity, higher = more binding, comparable within an allelic series); in assay [11], 10.5 upbm affinity estimate (log intensity, higher = more binding, comparable within an allelic series); in assay [12] it was 10.9 upbm affinity estimate (log intensity, higher = more binding, comparable within an allelic series). Besides, the binding signal in [13] is 10.9 upbm affinity estimate (log intensity, higher = more binding, comparable within an allelic series).
For GATATCAA, the binding signal in assay [1] is 11.4 upbm affinity estimate (log intensity, higher = more binding, comparable within an allelic series); in [2] it was 10.5 upbm affinity estimate (log intensity, higher = more binding, comparable within an allelic series); in assay [3], 11.3 upbm affinity estimate (log intensity, higher = more binding, comparable within an allelic series); in assay [4], 10 upbm affinity estimate (log intensity, higher = more binding, comparable within an allelic series); in assay [5], 10.8 upbm affinity estimate (log intensity, higher = more binding, comparable within an allelic series); in assay [6] it was 11 upbm affinity estimate (log intensity, higher = more binding, comparable within an allelic series). Further, the binding signal was 10.3 upbm affinity estimate (log intensity, higher = more binding, comparable within an allelic series) in [7]; 11.3 upbm affinity estimate (log intensity, higher = more binding, comparable within an allelic series) in assay [8]; 11.1 upbm affinity estimate (log intensity, higher = more binding, comparable within an allelic series) in [9]; 11.3 upbm affinity estimate (log intensity, higher = more binding, comparable within an allelic series) in assay [10]; 11.1 upbm affinity estimate (log intensity, higher = more binding, comparable within an allelic series) in [11]; 11.1 upbm affinity estimate (log intensity, higher = more binding, comparable within an allelic series) in assay [12]. Also, in assay [13], the binding signal is 11.1 upbm affinity estimate (log intensity, higher = more binding, comparable within an allelic series).
ATGATATC: the binding signal in [1] is 11.4 upbm affinity estimate (log intensity, higher = more binding, comparable within an allelic series); in [2], 10.5 upbm affinity estimate (log intensity, higher = more binding, comparable within an allelic series); in [3] it was 11.5 upbm affinity estimate (log intensity, higher = more binding, comparable within an allelic series); in assay [4], 9.88 upbm affinity estimate (log intensity, higher = more binding, comparable within an allelic series); in [5] it was 10.9 upbm affinity estimate (log intensity, higher = more binding, comparable within an allelic series); in assay [6], 11.2 upbm affinity estimate (log intensity, higher = more binding, comparable within an allelic series). In addition, the binding signal in assay [7] is 10.6 upbm affinity estimate (log intensity, higher = more binding, comparable within an allelic series); in assay [8] it was 11.6 upbm affinity estimate (log intensity, higher = more binding, comparable within an allelic series); in assay [9] it was 11.5 upbm affinity estimate (log intensity, higher = more binding, comparable within an allelic series); in assay [10], 11.4 upbm affinity estimate (log intensity, higher = more binding, comparable within an allelic series); in assay [11], 11.4 upbm affinity estimate (log intensity, higher = more binding, comparable within an allelic series); in assay [12], 11.3 upbm affinity estimate (log intensity, higher = more binding, comparable within an allelic series). In addition, the binding signal in assay [13] is 11.2 upbm affinity estimate (log intensity, higher = more binding, comparable within an allelic series).
CAGTATCA: the binding signal in assay [1] was 11.2 upbm affinity estimate (log intensity, higher = more binding, comparable within an allelic series); in assay [2] it was 10.2 upbm affinity estimate (log intensity, higher = more binding, comparable within an allelic series); in [3], 11.1 upbm affinity estimate (log intensity, higher = more binding, comparable within an allelic series); in assay [4] it was 9.69 upbm affinity estimate (log intensity, higher = more binding, comparable within an allelic series); in assay [5], 10.5 upbm affinity estimate (log intensity, higher = more binding, comparable within an allelic series); in assay [6], 10.7 upbm affinity estimate (log intensity, higher = more binding, comparable within an allelic series). Also, the binding signal in [7] was 10.3 upbm affinity estimate (log intensity, higher = more binding, comparable within an allelic series); in assay [8], 11.2 upbm affinity estimate (log intensity, higher = more binding, comparable within an allelic series); in assay [9] it was 11 upbm affinity estimate (log intensity, higher = more binding, comparable within an allelic series); in assay [10] it was 11.1 upbm affinity estimate (log intensity, higher = more binding, comparable within an allelic series); in assay [11], 10.9 upbm affinity estimate (log intensity, higher = more binding, comparable within an allelic series); in [12], 10.9 upbm affinity estimate (log intensity, higher = more binding, comparable within an allelic series). The binding signal in assay [13] is 10.9 upbm affinity estimate (log intensity, higher = more binding, comparable within an allelic series).
For GTATCAAC, the binding signal in assay [1] is 11.2 upbm affinity estimate (log intensity, higher = more binding, comparable within an allelic series); in assay [2] it was 10.3 upbm affinity estimate (log intensity, higher = more binding, comparable within an allelic series); in [3] it was 11.3 upbm affinity estimate (log intensity, higher = more binding, comparable within an allelic series); in assay [4], 9.76 upbm affinity estimate (log intensity, higher = more binding, comparable within an allelic series); in assay [5], 10.6 upbm affinity estimate (log intensity, higher = more binding, comparable within an allelic series); in assay [6] it was 11 upbm affinity estimate (log intensity, higher = more binding, comparable within an allelic series). The binding signal was 10.4 upbm affinity estimate (log intensity, higher = more binding, comparable within an allelic series) in assay [7]; 11.4 upbm affinity estimate (log intensity, higher = more binding, comparable within an allelic series) in assay [8]; 11.3 upbm affinity estimate (log intensity, higher = more binding, comparable within an allelic series) in assay [9]; 11.3 upbm affinity estimate (log intensity, higher = more binding, comparable within an allelic series) in [10]; 11 upbm affinity estimate (log intensity, higher = more binding, comparable within an allelic series) in assay [11]; 11.1 upbm affinity estimate (log intensity, higher = more binding, comparable within an allelic series) in [12]. Besides, in assay [13], the binding signal was 11.1 upbm affinity estimate (log intensity, higher = more binding, comparable within an allelic series).

The values above are taken from publication PMC11006913.
